# Only some compounds are listed: those with a hit (about 11% of all), similar ones and a draw of the others.
# VACV Venus inh = qHTS for Stage-Specific Inhibitors of Vaccinia Orthopoxvirus: Venus Reporter Primary qHTS | Vaccinia virus Venus reporter expression, fluorescence | Potency, µM (highest dose often 36.5 µM), inactives show top-dose activity change, negative = inhibition, usual class: inhibitors | 0.46% of 330,000 active | AID 720580, 2013; calls by dose curve; tested in A549 cells; further: on the % scale 0 is the no-effect control and ±100 the full control effect; nearly all actives have a fitted effect of over 30% in size
# Pf growth 96h = Primary qHTS for delayed death inhibitors of the malarial parasite plastid, 96 hour incubation; P. falciparum luciferase reporter growth, 96 h; Potency, µM (doses to about 28.7 µM), inactives show at the top dose activity change, negative = inhibition, actives largely listed as inhibitors; 6.9% of 320,000 active; further: on the % scale 0 is the no-effect control and ±100 the full control effect
#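 Cell-based qHTS: luciferase-tagged P. falciparum in erythrocytes (2% hematocrit, 0.05% parasitemia final) incubated with compounds for 96 hours, 37 C, 5% CO2; luciferase detection reagent then added and luminescence measured.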
# Vaccinia mCherry = qHTS for Stage-Specific Inhibitors of Vaccinia Orthopoxvirus: mCherry Reporter Primary qHTS. Vaccinia virus mCherry reporter infection, fluorescence. 0.63% of 310,000 active. Potency, µM (top dose mostly 36.5 µM), for inactives: at the top dose activity change, negative = inhibition, actives largely listed as inhibitors. AID 720579, 2013; calls by dose curve; tested in A549 cells; further: on the % scale 0 is the no-effect control and ±100 the full control effect; nearly all actives have a fitted effect of over 35% in size
# Pf growth 48h = Primary qHTS for delayed death inhibitors of the malarial parasite plastid, 48 hour incubation | P. falciparum luciferase growth in erythrocytes, 48 h | Potency, µM (titrated, usually from 28.7 µM), for the others: top-dose activity change, negative = inhibition, usual class: inhibitors | 5.9% of 310,000 active | AID 504832, 2011; further: on the % scale 0 is the no-effect control and ±100 the full control effect
#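 Compounds are pin-transferred into medium, infected erythrocytes (2% hematocrit, 0.1% parasitemia final) are added, and plates sit one parasite generation at 37 C in 5% CO2. Detection reagent is then added and luminescence measured.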
# NS1 function inh = qHTS Assay for Inhibitors of Influenza NS1 Protein Function; Potency, µM (doses to about 46.1 µM), for the others: top-dose activity, positive = more growth; 0.4% of 270,000 active; calls by dose curve; further: actives are rising curves; nearly all actives have a fitted effect of over 50% in size
#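 In this qHTS, NS1 from influenza A is expressed in budding yeast, where it slows growth. Cells are switched from glucose to 2% galactose medium (pH 6.0, -URA), treated with compound, and growth recovery is read at OD600.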
# HCV inh = qHTS Assay for Inhibitors of Hepatitis C Virus (HCV) | Potency, µM (doses to about 41.8 µM), without a hit: at the top dose activity change, negative = inhibition, actives largely listed as inhibitors | 3.4% of 340,000 active | Huh7.5.1 HCVcc-Cre infection, luciferase reporter, 44 h | AID 651820, 2012; further: on the % scale 0 is the no-effect control and ±100 the full control effect
#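 Seed cells (1,000/well) for 4 h; treat with compound and infect with HCVcc-Cre, moi about 0.5. Incubate 44 h, then detect luciferase activity.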
# The depositor's hits bear a star; i = inactive; ? = inconclusive; · = no result given; [ ] = remark or other dose. Unless noted, the call rests on the fitted dose curve; in most records, active means well fitted inhibition curve with a large enough effect; inconclusive means small, poorly fitted or top-dose-only effect, or another doubt; inactive means no such curve, though single readings can be large or run the other way. Potency means the concentration at half of the fitted maximal effect.
SMILES,VACV Venus inh,Pf growth 96h,Vaccinia mCherry,Pf growth 48h,NS1 function inh,HCV inh
CC(=O)OC(C(=O)N1CCN(c2ccc(F)cc2)CC1)c1ccccc1 (configuration not stated),-7.4%,11.7µM*,i,31.9%,-11.0%,7.4%
O=C(CN1CCN(c2ccccc2)CC1)Nc1ccccc1Sc1ccccc1,-15.7%,9.28µM*,-5.9%,?,-8.4%,?
CCOC(=O)c1c(NC(=O)c2cc(C(C)C)on2)sc(C(C)=O)c1C,-8.6%[7.34 µM],-41.2%,-10.9%[7.34 µM],·,7.3%,-25.0%
C/C(=N\Nc1nc(C)cc(-c2ccccc2)n1)c1ccc(O)cc1,·,0.0%,·,?,-10.3%,11.2µM*
Cc1ccc(CNC(=O)c2ccc(NC3=NC4CS(=O)(=O)CC4S3)cc2)cc1 (configuration not stated),-8.5%,21.5%,i,18.7%,4.0%,11.3%
Cc1cccc(C)c1NC(=O)CN1CCN(c2ccc(C(F)(F)F)cn2)CC1,-11.5%,·,12.0%,·,·,·
CC(=O)Nc1ccc(Nc2nc(C)nc3c2oc2ccccc23)cc1,·,-8.7%,·,?,-2.1%,?
CCOC(=O)Cc1nc2ccccc2o1,·,3.29µM*,·,10.3%,·,·
C/C(=N\Nc1nncc2ccccc12)c1ccc(C(C)(C)C)cc1,2.3%,?,-6.0%,10.0%,-0.4%,2.51µM*
CCOC(=O)c1sc2c(c1C)c(=O)n(Cc1ccccc1)c(=O)n2CCN(C)C,-17.9%,2.08µM*,i,?,-1.2%,-7.2%
Nc1nc(Nc2ccccc2Br)nc(C(F)(F)F)n1,-13.4%,10.4µM*,i,46.7%,-33.2%,?
O=C(Nc1cccnc1)c1ccc(-c2cc(Cl)ccc2Cl)o1,-15.1%,12.1%,-22.5%,?,-5.4%,11.2µM*
O=C(Nc1ccccc1Sc1ccccc1)c1ccccc1,·,-10.3%,·,·,-2.5%,-0.4%
COc1cc(C(=O)Nc2ccc3c(c2)OCCO3)ccc1-n1cnnn1,·,?,·,-5.9%,-5.9%,-8.3%
COc1ccc(OC)c(S(=O)(=O)N(C)CC(=O)Nc2ccccc2OC)c1,-3.7%,150.6%,·,-28.9%,-4.2%,-2.2%
CC(=O)Nc1ccc(C)c(NS(=O)(=O)c2cccc(C(F)(F)F)c2)c1,-22.0%,3.7µM*,i,1.85µM*,4.2%,21.0%
Cc1ccc(CNc2ncnc3cc(Cl)ccc23)o1,-32.6%,?,·,·,-89.2%,11.2µM*
O=C1CN(C(=O)N[C@@H](Cc2ccccc2)C(=O)N[C@H](C(=O)O)c2ccccc2)c2ccccc2N1,-3.8%,15.5%,-9.7%,-6.4%,13.9%,14.7%
O=C(CSC1CC(=O)N(CCc2ccccc2)C1=O)Nc1cccc(Cl)c1 (configuration not stated),-8.4%,9.2%,-21.8%,?,-11.5%,15.2%
O=C(c1nc2ncccn2n1)N1CCc2ccccc2C1,-9.9%,13.5%,·,?,-3.2%,0.9%
COC(=O)C1=CNC=C(C(=O)OC)C1c1ccccc1Cl,22.8%,10.4%,12.7%,-24.6%,-3.5%,-4.6%
O=C(NC(=S)N1CCN(c2ccc(F)cc2)CC1)C12CC3CC(CC(C3)C1)C2,-14.0%,?,-16.6%,?,10.6%,1.3%
COc1cc2[nH]c3ccccc3c2cc1C,-9.3%,-12.7%,i,60.9%,12.5%,2.3%
Cc1nc2ccc(NC(=O)c3ccc(Cl)s3)cc2s1,-0.1%,35.3%,37.4%,·,5.0%,?
O=C1C=C(NC(=O)Nc2ccc(Cl)c(Cl)c2)CCC1,-4.4%,?,0.5%,?,6.3%,-14.9%
SMILES,VACV Venus inh,Pf growth 96h,Vaccinia mCherry,Pf growth 48h,NS1 function inh,HCV inh
COCCSc1ccccc1C(=O)N1CCN(Cc2ccccc2)CC1,·,14.1%,·,0.4%,-6.1%,-29.8%
COc1ccc(S(=O)(=O)Nc2ccc3c(c2)C(=O)N([C@H](C)CO)C[C@H](C)[C@H](CN(C)Cc2ccc(C(=O)O)cc2)O3)cc1,4.4%,·,-1.5%,·,·,-1.7%
Clc1ccc(C(c2nnnn2C2CCCC2)N2CCN(c3nc4ccccc4s3)CC2)cc1 (configuration not stated),4.8%,·,-3.8%,·,·,5.5%
c1ccc(-c2nnc(SCc3nc4ccccc4[nH]3)n2Cc2ccco2)cc1,·,0.7%,·,-4.5%,1.0%,-8.0%
COCCCN1CC(=O)N2C(c3ccc(OC)c(OC)c3)c3[nH]c4ccccc4c3C[C@H]2C1=O (some centres not stated),-4.1%,?,-12.9%,?,-4.0%,-1.5%
CCC1Nc2ncnc(N3CCN(c4ccccc4)CC3)c2N(Cc2ccc(Br)cc2)C1=O (configuration not stated),?,?,-6.7%,11.7µM*,·,6.8%
O=C(CSc1nncc(=O)[nH]1)NC1CCCCC1,1.8%,3.7µM*,1.4%,11.0%,9.0%,4.2%
CC(C)(C)NC(=O)CSc1nc2ccc(Nc3nc(N4CCOCC4)nc(N4CCOCC4)n3)cc2s1,·,?,·,7.38µM*,0.8%,-24.4%
CCOc1ccccc1NC(=O)c1cc(-c2ccncc2)nc2c(Cl)cccc12,5.8%,-1.3%,-8.3%,5.22µM*,10.0%,?
CC1CCCCC1NC(=O)CSC1=Nc2ccccc2C2CC=NN12 (configuration not stated),-8.7%,-10.7%,i,-1.2%,·,26.2%
CCc1ccc(NC(=O)CCS(=O)(=O)c2ccc(Br)cc2)cc1,·,15.3%,·,-0.1%,-2.2%,3.7%
COc1ccc(Cl)cc1NC(=O)CSc1nnc(C)c(=O)n1N,-12.0%,16.2%,-2.1%,8.3%,22.9%,·
CCCCC(=O)N(Cc1ccc(-c2ccccc2-c2nn[nH]n2)cc1)C(C(=O)O)C(C)C (configuration not stated),·,10.7µM*,·,15.1µM*,·,·
COCCN=c1scc(-c2cc(OC)c(OC)c(OC)c2)n1/N=C/c1c(C)[nH]c2ccccc12,?,2.62µM*,?,7.38µM*,?,8.91µM*
Cc1ccc2occ(CC(=O)Nc3ccc(S(=O)(=O)N4CCCC(C)C4)cc3)c2c1 (configuration not stated),-28.0%,·,-19.1%,·,·,·
Cc1ccc(O)c(CN2CCN(c3ccccc3)CC2)c1,-3.2%,90.5%,3.5%,2.62µM*,-6.2%,6.7%
O=C(Cn1ncn2c(cc3sccc32)c1=O)NC1CCCC1,·,8.28µM*,·,17.4%,17.7%,11.3%
COC(=O)c1c(Cl)c2n3ccccc3c(C)c(-c3ccccc3)c-2c1C(=O)OC,40.8%,10.4µM*,i,?,20.6%,12.6µM*
CCN1CCN(CC(=O)Nc2sc3c(c2C#N)CCC(C)C3)CC1 (configuration not stated),-17.5%,?,-2.7%,·,-11.3%,35.5µM*
COc1ccc(NC(=O)COC(=O)C2CCCCC2)c([N+](=O)[O-])c1,-17.5%,50.0%,i,5.4%,-14.7%,-2.2%

# Bioassay records from PubChem BioAssay.
